High-throughput results (PubChem)
SARS PLpro yeast: SARS-CoV PLP inhibition in yeast; S. cerevisiae expressing SARS-CoV PLpro, growth rescue; Potency, µM (titrated, usually from 32.9 µM), hits mostly activators; hit rate 0.19% among 330,000; AID 485353; also: nearly all actives have a fitted effect of over 55% in size
NS1 function inh: blocks influenza NS1 protein function | Potency, µM (highest dose often 46.1 µM) | hit rate 0.4% among 270,000; also: actives are rising curves; nearly all actives have a fitted effect of over 50% in size
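Compounds were scored for reversing the slow growth caused by influenza A NS1 in S. cerevisiae, measured by optical density at 600 nm. Assay medium contained 2% galactose at pH 6.0; NS1-free yeast of the same strain were the positive control.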
Shiga inhibitor: blocks Shiga toxin action in Vero cells; Vero cells, Shiga toxin protein synthesis inhibition reporter; inhibition, % at 38.7 µM; hit rate 9.2% among 290,000; AID 2315; in the data active = inhibition mostly above about 28%, no sharp cut-off; inactive = mostly below about 43%
CHX counter: counter-screen hit for Shiga toxin inhibitors, cycloheximide; cell reporter, cycloheximide protein synthesis inhibition counterscreen; max response, %; hit rate 12% among 300,000; AID 2314; in the data active = max response mostly above about 13%, no sharp cut-off; inactive = mostly below about 14%; also: read at 38.3 µM for the half of the compounds with a filed dose
Numbers stand for hits. Shown are actives, neighbours in structure and some others; about 12% of the full set was active somewhere. Unless noted, calls follow the shape of the full dose curve.

Screening Cn1c(SCC(=O)c2ccc3c(c2)OCO3)nnc1-c1ccccn1 returned NS1 function inh inactive, Shiga inhibitor inactive and CHX counter inactive.
COc1ccc(CNC(=O)CSc2nnc3c(n2)[nH]c2ccc(OC)cc23)cc1 was read as SARS PLpro yeast inactive, NS1 function inh inactive, Shiga inhibitor inactive and CHX counter inactive.
O=C1C=CC(O)(c2cc(=O)c3c(O)cc(O)cc3o2)C=C1 was read as SARS PLpro yeast inactive, NS1 function inh inconclusive, Shiga inhibitor 93.3 and CHX counter 45.0.
Cn1ncc(Cl)c1C(=O)N1CCN(C(=O)c2ccco2)CC1 was read as SARS PLpro yeast inactive, NS1 function inh inactive, Shiga inhibitor inactive and CHX counter inactive.
For CC(=O)NC(Cc1ccc(F)cc1)C(=O)NC1CCN(C(=O)NCc2ccccc2)CC1 (stereo not drawn) the results were SARS PLpro yeast inactive, NS1 function inh inactive, Shiga inhibitor inactive and CHX counter inactive.
`COCCSc1nnc(NC(=O)c2ccc(OC)c([N+](=O)[O-])c2)s1` gave SARS PLpro yeast inactive, Shiga inhibitor inactive and CHX counter inactive.
For Cn1c(OCc2cccnc2)nc2c1c(=O)n(Cc1ccc(F)cc1)c(=O)n2C the results were SARS PLpro yeast inactive, NS1 function inh inactive, Shiga inhibitor inactive and CHX counter inactive.
CCn1c(NCc2ccccc2Cl)nc2ccccc21 was read as SARS PLpro yeast inactive, NS1 function inh inactive, Shiga inhibitor 24 and CHX counter inactive.
`Cc1ccc(NC(=O)CCNS(=O)(=O)c2ccc3c(c2)c(=O)n(C)c(=O)n3C)cc1C` gave SARS PLpro yeast inactive, Shiga inhibitor inactive and CHX counter inactive.
Screening Cc1ccc(S(=O)(=O)N(C)c2ccc(C(=O)Nc3cccnc3)cc2)cc1 returned SARS PLpro yeast inactive, NS1 function inh inactive, Shiga inhibitor inactive and CHX counter inactive.
Screening O=C(O)c1cccc(NC2=C(Cl)C(=O)c3ccccc3C2=O)c1 returned SARS PLpro yeast inactive, Shiga inhibitor inactive and CHX counter inactive.
For Cc1nc(-c2ccccc2)sc1-c1ccn[nH]1 the results were SARS PLpro yeast inactive, Shiga inhibitor 69 and CHX counter 28.
For CC(C)c1ccc(NC(=O)c2csnn2)cc1 the results were SARS PLpro yeast inactive, NS1 function inh inactive, Shiga inhibitor 42 and CHX counter 30.
For Cc1cc(N2CCCc3ccccc32)n2ncnc2n1 the results were SARS PLpro yeast inactive, NS1 function inh inactive, Shiga inhibitor inactive and CHX counter inactive.
`COc1ccc(OC)c(/C=C/C(=O)Nc2ccc3c(c2)CCC3)c1` gave SARS PLpro yeast inactive, NS1 function inh inactive, Shiga inhibitor inactive and CHX counter inactive.
`Cc1c(NC(=O)C(C)OC(=O)[C@@H](NC(=O)c2ccccc2)C(C)C)c(=O)n(-c2ccccc2)n1C` (stereo partly drawn) gave SARS PLpro yeast inactive, NS1 function inh inactive, Shiga inhibitor inactive and CHX counter inactive.
For CCOC(=O)NC(=O)/C(C#N)=C/c1ccc(N(C)C)cc1 the results were SARS PLpro yeast inactive, NS1 function inh inactive, Shiga inhibitor inactive and CHX counter 36.
COc1ccccc1NC(=O)Nc1cccnc1 was read as SARS PLpro yeast inactive, NS1 function inh inactive, Shiga inhibitor inactive and CHX counter inactive.
For CN(CC(=O)Nc1cccc(F)c1)C(=O)c1ccc(-c2ccc(Cl)cc2)o1 the results were SARS PLpro yeast inactive, NS1 function inh inactive, Shiga inhibitor 71 and CHX counter 23.
`CN(C)c1ccc([C@@H]2[C@@H]([N+](=O)[O-])[C@H]3C=Cc4ccccc4N3[C@H]2C(=O)c2ccc(Cl)cc2)cc1` gave SARS PLpro yeast inactive, NS1 function inh inactive, Shiga inhibitor 21.6 and CHX counter 21.4.
`COc1ccc(/C(C)=N/Nc2nc3ccccc3nc2C)cc1` gave SARS PLpro yeast inactive, NS1 function inh inactive, Shiga inhibitor 76 and CHX counter 45.
`COc1ccc(/C=N/N2CCOCC2)cc1Cn1cc([N+](=O)[O-])cn1` gave SARS PLpro yeast inactive, NS1 function inh inactive, Shiga inhibitor inactive and CHX counter 15.
`CCC(NC(=O)c1ccccc1NC(=O)c1ccco1)C(=O)NC1CCCCC1` (stereo not drawn) gave SARS PLpro yeast inactive, NS1 function inh inactive, Shiga inhibitor inactive and CHX counter 22.5.
`CCOc1ccc(OCc2cccc(C(=O)Nc3ccc(CN4CCCCC4)cc3)c2)cc1` gave SARS PLpro yeast inactive, NS1 function inh inactive, Shiga inhibitor 87 and CHX counter 122.
NC(=O)C1CCCN(C(=O)CN2C(=O)NC(c3ccccc3)(c3ccccc3)C2=O)C1 (stereo not drawn) was read as SARS PLpro yeast inactive.
For CN(C)CCSc1nnc(-c2ccccc2)o1 the results were SARS PLpro yeast inactive, NS1 function inh inactive, Shiga inhibitor 57 and CHX counter 39.
Cc1ccc(-c2nnc(-c3ccc4ccccc4c3)o2)cc1 was read as NS1 function inh inactive.
`Cc1cc(Cl)ccc1OCC(=O)NCC(c1cccs1)N1CCOCC1` (stereo not drawn) gave SARS PLpro yeast inactive.
`COc1cc(SC)ccc1C(=O)Nc1ccc(OCC(=O)N2CCOCC2)cc1` gave SARS PLpro yeast inactive, NS1 function inh inactive, Shiga inhibitor 61 and CHX counter 17.
`CC(C)c1ccc(NC(=O)[C@@H](C)NC(=O)[C@@H]2Cc3ccccc3CN2)cc1` gave SARS PLpro yeast inconclusive, NS1 function inh inactive, Shiga inhibitor inactive and CHX counter inactive.
`CCOc1ccc(C(=O)NCC(=O)N2CCC3(CC2)NCCc2[nH]cnc23)cc1` gave SARS PLpro yeast inactive, NS1 function inh inactive, Shiga inhibitor inactive and CHX counter inactive.
`O=C(Nc1cccc(-c2cn3ccccc3n2)c1)C1CC1` gave SARS PLpro yeast inactive, NS1 function inh inactive, Shiga inhibitor 46 and CHX counter 35.
`N#Cc1nc(-c2ccc(OCc3ccc(Cl)cc3)cc2)oc1NCc1cccnc1` gave SARS PLpro yeast inactive, NS1 function inh inconclusive, Shiga inhibitor 74.7 and CHX counter 34.9.
O=C(CCn1cccc1)NCCc1ccc(Cl)cc1 was read as SARS PLpro yeast inactive, NS1 function inh inactive, Shiga inhibitor inactive and CHX counter inactive.
`O=C(CSc1nc2ccccc2o1)NCc1ccc2c(c1)OCO2` gave SARS PLpro yeast inactive, NS1 function inh inactive, Shiga inhibitor 27 and CHX counter 15.
Cc1ccc(C(=O)NC(=C(Cl)Cl)S(=O)(=O)c2ccc(C)cc2)cc1 was read as SARS PLpro yeast inactive, NS1 function inh inactive, Shiga inhibitor inactive and CHX counter inactive.
For CC(C)(C)N1C(=O)c2ccc(C(=O)Nc3nccs3)cc2C1=O the results were SARS PLpro yeast inactive, NS1 function inh inactive, Shiga inhibitor 57 and CHX counter 31.
Cc1nc(SCC(=O)N(C)C2(C#N)CCCCC2)c2ccccc2n1 was read as SARS PLpro yeast inactive.
Cc1ccc(S(=O)(=O)Nc2c(C)n(C)n(-c3ccccc3)c2=O)c(C)c1 was read as SARS PLpro yeast inactive, NS1 function inh inactive and CHX counter inactive.
`O=C(N/N=C/c1cn(Cc2ccccc2)c2ccccc12)c1ccncc1` gave SARS PLpro yeast inactive, Shiga inhibitor inactive and CHX counter inactive.
`O=C(Nc1ccc(Cl)cn1)c1cccc2ccccc12` gave SARS PLpro yeast inactive, NS1 function inh inactive and CHX counter 18.2.
`O=C(NC1CCCN(Cc2ccc(Cl)cc2)C1)c1cccc(F)c1` (stereo not drawn) gave SARS PLpro yeast inconclusive, NS1 function inh inactive, Shiga inhibitor inactive and CHX counter inactive.
For O=C(CCCOc1ccccc1)Nc1cccnc1 the results were SARS PLpro yeast inactive, NS1 function inh inactive, Shiga inhibitor inactive and CHX counter inactive.
N#C/C(=C/c1ccc(N2CCOCC2)o1)c1ccc(Cl)cc1 was read as SARS PLpro yeast inactive, NS1 function inh inactive, Shiga inhibitor inactive and CHX counter 35.5.
